Results on 21 molecules are retold here after PubChem BioAssay (NCATS).

Test [1] addresses Calcium and integrin-binding protein 1 (Homo sapiens) (UniProt Q99828). The test can be described thus: Primary qHTS for Identification of Calcium Integrin Binding Protein 1 (CIB1) Competitor (AID 1508620). Also: top concentration of the series differs between compounds; % is scaled to controls: 0 for no effect and ±100 for the full control effect. Put shortly: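 Fluorescence polarization competition: GST-tagged CIB1 (1 uM final) preincubated with compound 15 min at room temperature, then FITC-labelled alphaIIb peptide (100 nM final) added. After 15 min at room temperature, polarization read at Ex 480/Em 540.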
On the technique in general: In qHTS, concentration-response curves come from the screen itself.

In test [2] the target is Cytochrome P450 2D6 (Homo sapiens) (UniProt P10635). The test can be described thus: Cytochrome P450 family 2 subfamily D member 6 (CYP2D6) small molecule antagonists: luciferase biochemical (cell-free) qHTS assay (AID 1645840; active = well fitted curve in the direction sought with a large enough effect in the repeat runs; an effect the other way counts as inactive or inconclusive; also: nearly all actives have a fitted effect of over 55% in size; also: potency is read from the fitted curve at half-maximal effect; as to activity change, negative = inhibition: % is scaled to controls: 0 for no effect and ±100 for the full control effect). Put shortly: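 P450-Glo luminescent screen: recombinant CYP2D6 enzyme–proluciferin substrate mix preincubated with compound 10 min at room temperature, then NADPH regeneration added for 1 h at room temperature. Detection reagent added for 20 min; luciferin light read as relative luminescence units.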

Test [3] can be described thus: Primary qHTS for inhibitors of nuclear receptor binding SET domain protein 2 (NSD2) in an isogenic RCH-ACV NSD2 p.E1099K mutant (9B) (AID 1645876). Also: nearly all actives have a fitted effect of over 70% in size. Also: potency is read from the fitted curve at half-maximal effect. As to activity change, negative = viability loss: % is scaled to controls: 0 for no effect and ±100 for the full control effect.
A short description of test [4]: Primary qHTS for inhibitors of nuclear receptor binding SET domain protein 2 (NSD2) in an RCH-ACV wild type WT cells (2C) (AID 1645877). Also: nearly all actives have a fitted effect of over 70% in size. Also: potency is read from the fitted curve at half-maximal effect.
The target in test [5] is Cytochrome P450 2C9 (Homo sapiens) (UniProt P11712). The test can be described thus: Cytochrome P450 family 2 subfamily C member 9 (CYP2C9) small molecule antagonists: luciferase biochemical (cell-free) qHTS assay (AID 1645842; active = well fitted curve in the direction sought with a large enough effect in the repeat runs; an effect the other way counts as inactive or inconclusive; also: nearly all actives have a fitted effect of over 55% in size; also: potency is read from the fitted curve at half-maximal effect; as to activity change, negative = inhibition: % is scaled to controls: 0 for no effect and ±100 for the full control effect). In short, it runs like this: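 Luminescence, after 20 min with luciferin detection reagent, reflected CYP2C9 turnover during a 1 h NADPH-driven reaction at 37C. Enzyme-substrate mix contained 0.4% bovine serum albumin and was preincubated with compound 10 min at room temperature.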

Test [6] concerns the target Catechol O-methyltransferase (Homo sapiens) (UniProt P21964). The test can be described thus: Confirmatory Screen for Target Class Profiling of Small Molecule Inhibitors of Methyltransferases (AID 1745852; calls by dose curve). The following applies: MTase-Glo luminescence, SAH detection, recombinant enzyme; measured here: COMT max response; stronger effect = lower value.
The target in test [7] is Guanidinoacetate N-methyltransferase (Homo sapiens) (UniProt Q14353). Described as above. As to conditions: MTase-Glo luminescence, SAH detection, recombinant enzyme; activity change, negative = inhibition: at 57.3 µM (top of the series) unless noted.
Test [8] has as its target Nicotinamide N-methyltransferase (Homo sapiens) (UniProt P40261). Described as above. As to conditions: MTase-Glo luminescence, SAH detection, recombinant enzyme; measured here: NNMT max response; stronger effect = lower value.
In test [9] the target is Phenylethanolamine N-methyltransferase (Homo sapiens) (UniProt P11086). The description is as above. As to conditions: MTase-Glo luminescence, SAH detection, recombinant enzyme; measured here: PNMT max response; stronger effect = lower value.
The target in test [10] is Cytochrome P450 3A4 (Homo sapiens) (UniProt P08684). The experiment in a line: Cytochrome P450 family 3 subfamily A member 4 (CYP3A4) small molecule antagonists: luciferase qHTS assay (AID 1645841; active = well fitted curve in the direction sought with a large enough effect in the repeat runs; an effect the other way counts as inactive or inconclusive; also: potency is read from the fitted curve at half-maximal effect; nearly all actives have a fitted effect of over 45% in size). Put shortly:
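P450-Glo CYP3A4 enzyme with proluciferin substrate preincubated 10 min with compound at room temperature, then NADPH regeneration 1 h. Luciferin detection reagent added for 20 min; luminescence recorded. Ketoconazole positive control.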

Test [11] concerns the target N-terminal Xaa-Pro-Lys N-methyltransferase 1 (Homo sapiens) (UniProt Q9BV86). The test can be described thus: Confirmatory qHTS for Inhibitors of N-terminal methyltransferase 1 (NTMT1): MTaseGlo Assay (AID 1645874).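 Also: luminescence from SAH made as NTMT1 methylates SPKRIA peptide using SAM; 0% = DMSO control and -100% = no-enzyme control; nearly all actives have a fitted effect of over 65% in size.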 In short, it runs like this:
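Compounds are incubated with 125 nM NTMT1 and 100 uM SAM for 15 min before the SPKRIA peptide (1 uM) starts a 30 min room-temperature methylation. SAH is measured by coupled luciferase luminescence and curves fitted to a Hill equation.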

Results filed as inconclusive are left out. Active and inactive are the calls of the source. Unless noted, calls follow the shape of the dose curve; as a rule, active = well fitted curve in the direction sought with a large enough effect; inconclusive = small, poorly fitted or top-dose-only effect, or another doubt; inactive = no such curve, though single readings can be large; an effect the other way counts as inactive or inconclusive.

Chain of Cytochrome P450 2D6 (Homo sapiens) (P10635 whole entry, looked up): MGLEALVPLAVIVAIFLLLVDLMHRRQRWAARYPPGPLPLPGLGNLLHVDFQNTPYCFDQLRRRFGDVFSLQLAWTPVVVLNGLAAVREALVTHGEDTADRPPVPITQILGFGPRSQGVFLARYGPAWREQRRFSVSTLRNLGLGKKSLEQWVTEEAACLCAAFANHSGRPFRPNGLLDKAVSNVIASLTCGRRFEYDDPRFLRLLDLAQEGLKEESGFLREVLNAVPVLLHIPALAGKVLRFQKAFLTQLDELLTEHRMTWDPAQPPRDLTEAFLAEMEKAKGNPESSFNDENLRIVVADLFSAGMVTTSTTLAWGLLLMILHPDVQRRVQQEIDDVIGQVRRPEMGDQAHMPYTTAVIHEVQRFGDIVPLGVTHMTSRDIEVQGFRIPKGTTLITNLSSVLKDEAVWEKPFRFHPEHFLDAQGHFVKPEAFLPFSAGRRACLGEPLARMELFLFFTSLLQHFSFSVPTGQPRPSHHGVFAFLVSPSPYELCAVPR
Chain of Cytochrome P450 2C9 (Homo sapiens) (P11712 whole entry, looked up): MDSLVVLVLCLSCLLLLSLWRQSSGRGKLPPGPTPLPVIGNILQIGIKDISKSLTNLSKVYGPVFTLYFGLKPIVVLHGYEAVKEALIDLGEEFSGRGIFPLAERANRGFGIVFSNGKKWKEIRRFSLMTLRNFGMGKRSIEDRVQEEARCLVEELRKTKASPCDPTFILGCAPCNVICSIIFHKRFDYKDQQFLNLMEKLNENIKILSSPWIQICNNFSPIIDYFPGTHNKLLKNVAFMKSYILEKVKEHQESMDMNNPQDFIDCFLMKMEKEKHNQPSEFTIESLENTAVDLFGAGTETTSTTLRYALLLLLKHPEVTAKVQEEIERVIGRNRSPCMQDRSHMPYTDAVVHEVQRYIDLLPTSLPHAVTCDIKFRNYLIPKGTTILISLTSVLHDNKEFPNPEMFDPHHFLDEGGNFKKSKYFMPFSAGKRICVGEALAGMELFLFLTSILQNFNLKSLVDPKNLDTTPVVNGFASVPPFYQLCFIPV
Chain of Calcium and integrin-binding protein 1 (Homo sapiens) (Q99828 whole entry, looked up): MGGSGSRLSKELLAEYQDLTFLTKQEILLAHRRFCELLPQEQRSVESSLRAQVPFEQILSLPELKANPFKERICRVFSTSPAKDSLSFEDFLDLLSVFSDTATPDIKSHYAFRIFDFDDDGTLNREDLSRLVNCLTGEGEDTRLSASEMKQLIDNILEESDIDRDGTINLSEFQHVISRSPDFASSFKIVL
Chain of Phenylethanolamine N-methyltransferase (Homo sapiens) (P11086 whole entry, looked up): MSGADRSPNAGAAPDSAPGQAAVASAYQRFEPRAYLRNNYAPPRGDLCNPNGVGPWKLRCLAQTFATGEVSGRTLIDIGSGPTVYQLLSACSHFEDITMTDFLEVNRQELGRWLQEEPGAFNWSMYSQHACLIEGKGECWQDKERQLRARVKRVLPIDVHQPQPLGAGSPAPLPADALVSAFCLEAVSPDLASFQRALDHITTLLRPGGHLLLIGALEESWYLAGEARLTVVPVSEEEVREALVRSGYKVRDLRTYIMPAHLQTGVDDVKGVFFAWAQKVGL
Chain of Catechol O-methyltransferase (Homo sapiens) (P21964 whole entry, looked up): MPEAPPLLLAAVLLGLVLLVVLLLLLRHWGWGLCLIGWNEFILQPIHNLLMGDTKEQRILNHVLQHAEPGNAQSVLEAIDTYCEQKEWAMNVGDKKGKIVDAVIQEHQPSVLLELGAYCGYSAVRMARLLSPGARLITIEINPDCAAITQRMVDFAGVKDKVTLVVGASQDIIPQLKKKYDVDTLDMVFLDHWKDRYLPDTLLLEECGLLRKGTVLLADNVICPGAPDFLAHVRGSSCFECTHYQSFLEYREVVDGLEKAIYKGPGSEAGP
Chain of Nicotinamide N-methyltransferase (Homo sapiens) (P40261 whole entry, looked up): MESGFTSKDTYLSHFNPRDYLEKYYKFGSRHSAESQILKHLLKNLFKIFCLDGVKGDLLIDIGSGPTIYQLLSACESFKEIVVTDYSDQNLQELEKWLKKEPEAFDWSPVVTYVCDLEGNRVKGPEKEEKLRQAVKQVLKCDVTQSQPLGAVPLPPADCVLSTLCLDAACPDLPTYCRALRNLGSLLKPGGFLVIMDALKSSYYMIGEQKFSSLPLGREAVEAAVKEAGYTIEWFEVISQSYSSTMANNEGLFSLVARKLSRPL
Chain of Cytochrome P450 3A4 (Homo sapiens) (P08684 whole entry, looked up): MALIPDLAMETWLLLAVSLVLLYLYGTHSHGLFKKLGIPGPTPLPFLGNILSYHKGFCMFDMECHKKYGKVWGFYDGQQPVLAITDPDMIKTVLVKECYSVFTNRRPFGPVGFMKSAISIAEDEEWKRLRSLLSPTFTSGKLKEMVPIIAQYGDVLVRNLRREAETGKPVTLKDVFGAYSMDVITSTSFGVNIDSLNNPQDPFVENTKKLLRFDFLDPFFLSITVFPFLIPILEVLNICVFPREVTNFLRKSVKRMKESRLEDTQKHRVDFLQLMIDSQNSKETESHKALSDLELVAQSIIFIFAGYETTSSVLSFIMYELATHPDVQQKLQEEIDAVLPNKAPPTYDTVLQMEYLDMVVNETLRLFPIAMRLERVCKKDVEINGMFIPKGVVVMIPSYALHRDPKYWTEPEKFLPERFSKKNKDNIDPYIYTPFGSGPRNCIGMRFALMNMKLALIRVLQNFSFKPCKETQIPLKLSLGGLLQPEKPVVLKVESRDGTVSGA
Chain of N-terminal Xaa-Pro-Lys N-methyltransferase 1 (Homo sapiens) (Q9BV86 whole entry, looked up): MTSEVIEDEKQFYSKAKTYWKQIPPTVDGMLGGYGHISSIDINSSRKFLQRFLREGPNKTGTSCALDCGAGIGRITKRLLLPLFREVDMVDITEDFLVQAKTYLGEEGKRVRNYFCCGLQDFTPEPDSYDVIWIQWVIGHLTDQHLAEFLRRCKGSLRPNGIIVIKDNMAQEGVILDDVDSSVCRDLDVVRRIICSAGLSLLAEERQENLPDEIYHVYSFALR

Turning to `COc1ccc(N2CCN(CCCNC(=O)Cn3c(=O)c4cccn4c4c(C)ccnc43)CC2)cc1`, the Potency result in test [1], in test [2], in [3] and in test [4] was “inactive” in each case.

With `CC[C@@H](C)[C@H](N)C(=O)N1Cc2ccccc2C1`, the Potency result in [1], in [5] and in [3] was “inactive” each time.

As for `COc1ccccc1CN[C@H]1CCCN[C@H]1c1ccccc1`, the Potency result in test [1], in test [5] and in [3] was “inactive” in each case. Further, the Potency in test [2] is 1.07 µM (active). The activity was 0.295% in test [6], -6.63% in test [8] and -0.84% in [9]. In addition, in test [7], the activity change, negative = inhibition turned out to be 7.32%.

On to `FC(F)(F)Oc1ccc(-c2ccc3nnc(C(F)(F)F)n3c2)cc1`, for which the Potency result in test [1], in test [2], in test [3] and in test [4] was “inactive” each time.

Take `CC(CNS(=O)(=O)C(C)C)c1ccc(-c2ccc(C#N)cc2)cc1` (stereo unspecified): the Potency result in test [1], in test [2] and in test [5] was “inactive” in each case. Also, the Potency in test [4] is 8.17 µM (active).

As for `COc1cc(Nc2nc3c(s2)CCCC3c2ccccc2)ccc1-n1cnc(C)c1` (stereo unspecified), the Potency result in test [1] was “inactive”. In test [2], the Potency is 0.275 µM (active). In addition, the activity change, negative = viability loss in test [3] is -1.48% [at 9.23 µM] (inactive). For the same molecule, in test [4], the outcome is “inactive [at 9.23 µM]”.

Turning to `CC[C@@H](Nc1c(Nc2cccc(C(=O)N(C)C)c2O)c(=O)c1=O)c1ccc(C)o1`, the Potency entry in test [1] and in [3] was “inactive” in each case. The Potency in test [5] is 2.39 µM (active).

Turning to `NCCCCN(Cc1nc2ccccc2[nH]1)[C@H]1CCCc2cccnc21`, in [1], the Potency entry was “inactive”. Further, the Potency in [5] was 6.74 µM (active).

For `COC(=O)[C@H](Cc1cccc(C(=N)N)c1)[C@@H](C)NC(=O)c1ccc(-c2cc[n+]([O-])cc2)cc1`, the Potency entry in [1], in test [2], in [5], in [3] and in [4] was “inactive” in each case. For the same molecule, the activity is -6.84% in test [6], 1.87% in test [8] and -2.03% in test [9]. Moreover, in test [7], the activity change, negative = inhibition is 0%.

On to `O=C(c1ccc(Cl)c([N+](=O)[O-])c1)N1CCN(c2ccccc2F)CC1`, for which the Potency entry in test [1] and in [2] was “inactive” each time. Further, the Potency in [5] was 2.68 µM (active); in test [4], 16.3 µM (active).

`COc1cc(Cc2cnc(N)nc2N)c(C(C)C)cc1OC`: the Potency result in [1] and in [5] was “inactive” throughout.

With `O=C(NC/C=C/CN1CCN(c2cccc(Cl)c2Cl)CC1)c1ccc(-c2ccccn2)cc1`, in test [1], the Potency entry is “inactive”. In [5], the Potency was 10.7 µM (active).

Take `CN1C(=O)N(c2cc(Cl)cc(Cl)c2)C(=O)[C@@]1(C)Cc1ccc(Br)cc1`: the Potency entry in test [1] was “inactive”. Also, the Potency in [5] is 3.38 µM (active).

Consider `O=C(CCCCC1CCCCC1)N1CCC(c2cnc[nH]2)CC1`, for which, in test [1], the Potency entry was “inactive”. The values for the Potency in test [2] and in test [3] were 5.35 µM (active) and 23 µM (active), respectively.

Regarding `Cc1ccc(-c2c(-c3nn(C)c4ncnc(N5CCC(N6CCCCC6)C5)c34)cnn2C)cc1` (stereo unspecified), the Potency result in test [1], in test [3] and in test [4] was “inactive” each time. Moreover, the Potency in test [10] was 0.12 µM (active); in test [5], 19 µM (active).

In the case of `Cc1occc1C(=O)n1ccnc1`, the Potency result in test [1], in [2] and in test [3] was “inactive” in each case.

As to `COc1cccc(C(=O)NCCNc2nc3cc(C)cc(C)c3cc2C#N)c1`, the Potency result in [1], in [11] and in [4] was “inactive” throughout. Besides, the Potency in test [5] is 1.69 µM (active).

In the case of `Cc1cc(OCCN2CCOCC2)nn1-c1ccc2ccccc2c1`, the Potency entry in test [1] and in test [3] was “inactive” in each case. For the same molecule, in [2], the Potency was 5.35 µM (active).

Turning to `NC(=O)[C@@H]1CC[C@H](c2ccc(OCc3ccccc3F)cc2)N1`, the Potency result in test [1], in test [5], in test [3] and in [4] was “inactive” in each case.

Regarding `O=C(Cn1c2ccccc2c2nc3n(c(=O)c21)CCS3)N1CCCC1`, the Potency result in [1], in [5], in test [3] and in test [4] was “inactive” in each case.

For the molecule `CN(C)C(=O)C(O)C(Cc1ccccc1)NC(=O)c1cc2cc(Cl)ccc2[nH]1` (stereo unspecified), the Potency entry in test [1], in test [3] and in test [4] was “inactive” throughout. The Potency in test [5] is 10.7 µM (active).
